# Compounds with a hit are over-represented: about 3.5% of the library has one in this group of screens.
# FBPA Giardia inh: inhibitors of Giardia lamblia fructose-1,6-bisphosphate aldolase. A8B2U2. purified Giardia FBPA. Potency, µM (titrated, usually from 59.6 µM), without a hit: at the highest dose activity, negative = inhibition, most hits filed as inhibitors. 290,000 compounds, 0.71% hits; further: potency means the concentration at half of the fitted maximal effect; on the % scale 0 is the no-effect control and ±100 the full control effect; nearly all actives have a fitted effect of over 55% in size
# Target sequence (A8B2U2 whole entry, looked up): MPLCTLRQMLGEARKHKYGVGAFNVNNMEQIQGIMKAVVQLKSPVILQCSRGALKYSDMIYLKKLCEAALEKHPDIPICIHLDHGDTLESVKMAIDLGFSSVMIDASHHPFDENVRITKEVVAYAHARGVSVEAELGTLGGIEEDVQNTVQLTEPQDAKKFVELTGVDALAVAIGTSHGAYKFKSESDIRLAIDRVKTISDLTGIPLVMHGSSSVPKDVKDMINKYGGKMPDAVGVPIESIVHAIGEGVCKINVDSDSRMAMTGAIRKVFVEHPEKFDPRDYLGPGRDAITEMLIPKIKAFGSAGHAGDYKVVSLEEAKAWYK
#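 40 nM FBPA preincubated 10 min at RT with compound (up to 57.5 uM final), then substrate plus GAPDH/TPI/NAD/arsenate coupling and diaphorase/resazurin added. Fluorescence read after 20 min at RT, 525/598 nm.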
# NS1 inh: influenza NS1 inhibition | AID 2326 | Potency, µM (titrated, usually from 46.1 µM), for the others: at the highest dose activity, positive = more growth | 270,000 compounds, 0.4% hits; calls by dose curve; further: potency means the concentration at half of the fitted maximal effect; actives are rising curves; nearly all actives have a fitted effect of over 50% in size
#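 In this qHTS, NS1 from influenza A is expressed in budding yeast, where it slows growth. Cells are switched from glucose to 2% galactose medium (pH 6.0, -URA), treated with compound, and growth recovery is read at OD600.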
# Sm TGR block: blocks Schistosoma mansoni thioredoxin glutathione reductase; Q962Y6; Potency, µM (titrated, usually from 114 µM), for the others: top-dose activity change, negative = inhibition, most hits filed as inhibitors; AID 485364; purified TGR, DTNB reduction, TNB absorbance 405 nm; 360,000 compounds, 3% hits; further: potency means the concentration at half of the fitted maximal effect; on the % scale 0 is the no-effect control and ±100 the full control effect; nearly all actives have a fitted effect of over 60% in size
#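 First, TGR (20 nM dispensed) and NADPH were mixed with compound. Second, a 15 min room-temperature incubation followed. Third, further NADPH and then DTNB were added to start the reaction. Finally, TNB absorbance was monitored kinetically.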
# RE007 growth inh: less growth of the S. pombe RE007 Vpr strain; 360,000 compounds, 0.21% hits; Potency, µM (doses to about 92.2 µM), without a hit: at the top dose activity change, negative = less growth, hits mostly inhibitors; AID 651644; S. pombe RE007 Vpr strain, BacTiter-Glo ATP luminescence, 24 h; active means well fitted falling curve with a large enough effect; inconclusive means small, poorly fitted or top-dose-only effect; inactive means no such curve, though single readings can be large or run the other way; further: potency means the concentration at half of the fitted maximal effect; on the % scale 0 is the no-effect control and ±100 the full control effect; nearly all actives have a fitted effect of over 50% in size
#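 Fission yeast strain RE007, carrying one chromosomally integrated HIV-1 vpr copy, was seeded at OD 0.01 in PMG+AL medium with 23 nL pinned compound. After 24 h at 30 °C and 99% humidity, viability was read by BacTiter-Glo luminescence.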
# LmPK inh: blocks Leishmania mexicana pyruvate kinase activity; Q27686; purified LmPK, Kinase-Glo ATP luminescence, 1 h; Potency, µM (highest dose often 57.5 µM), inactives show at the highest dose activity change, negative = inhibition, hits mostly inhibitors; 290,000 compounds, 0.37% hits; AID 1721; further: potency means the concentration at half of the fitted maximal effect; on the % scale 0 is the no-effect control and ±100 the full control effect
#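 Pyruvate kinase activity monitored as ATP production (luciferase luminescence). Conditions: 0.1 nM enzyme, 0.5 mM PEP, 0.1 mM ADP, 1 h, RT; normalized against uninhibited and no-enzyme wells.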
# TbPYK inhibitor: T. brucei pyruvate kinase inhibition; 410,000 compounds, 0.12% hits; Potency, µM (highest dose often 76.8 µM), for inactives: top-dose activity, negative = inhibition, hits mostly inhibitors; Q57TT1; TbPYK enzyme, Kinase-Glo Plus ATP luminescence, 45 min; further: potency means the concentration at half of the fitted maximal effect; on the % scale 0 is the no-effect control and ±100 the full control effect; nearly all actives have a fitted effect of over 50% in size
#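 T. brucei PYK with substrate was exposed to pin-transferred compounds across a concentration series, then started with 130 uM ADP (final). After 45 min at room temperature, Kinase-Glo Plus luminescence was read, normalized and curve-fitted.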
# Flu NS1 inh: validation of influenza NS1 protein function inhibitors; shares compounds with NS1 inh; influenza NS1 function cell assay, 15-point titration; activity change, negative = inhibition, % at 32.9 µM; 1,400 tested, under 10 active; AID 492980; calls by dose curve; further: 0% is about no effect
# PR8 titer: influenza NS1 inhibitors: inhibition of influenza A/PR/8/34 replication; MDCK infected influenza A/PR/8/34, virus titer TCID50; active compounds read low; 95 compounds, 30% hits; shares compounds with NS1 inh; virus titer (log TCID50), log10 TCID50 at 5 µM; AID 504647; call rule not given here
# Numbers without * were called inactive; ? = inconclusive; nt = no result shown; [ ] = another dose, or the depositor's remark. Unless noted, the call rests on the fitted dose curve; in most records, active means well fitted curve in the direction sought with a large enough effect; inconclusive means small, poorly fitted or top-dose-only effect, or another doubt; inactive means no such curve, though single readings can be large; an effect the other way counts as inactive or inconclusive.
SMILES,FBPA Giardia inh,NS1 inh,Sm TGR block,RE007 growth inh,LmPK inh,TbPYK inhibitor,Flu NS1 inh,others
Cc1c(Cl)cccc1NC(=O)CSc1nncn1-c1ccccn1,3%,?,3%,15%,0%,-2%,0,PR8 titer=8.5
CCOc1ccc(N2C(=O)CC(Cc3cc(C)cc(C)c3)C2=O)cc1 (stereo not drawn),2%,-11%,0%,-8%,-2%,-3%,nt,
COc1ccccc1C(=O)Nc1nc2nc(C)c(Cc3ccccc3)c(=O)n2[nH]1,nt,nt,-11%,nt,nt,-14%,nt,
O=C(CSc1nnc2c(n1)[nH]c1ccccc12)OCc1ccccc1,0%,-3%,9%,19%,8%,-8%,nt,
Cc1cnc(NC(=O)CN(C)S(=O)(=O)c2ccc(Cl)cc2)s1,5%,7.9µM*,7%,7%,4%,5%,5,
Cc1ccc(S(=O)(=O)n2nc(C)cc2N)cc1,2%,22µM*,-3%,2%,5%,2%,3,
CCCCCCCCCCC(C)=O,8%,nt,nt,nt,nt,nt,nt,
COc1ccc(CNC(=O)C(=O)NCC(c2cccnc2)N2CCN(c3ccccc3F)CC2)cc1 (stereo not drawn),nt,nt,8%,nt,nt,-7%,nt,
N#Cc1ccc(-c2ccco2)nc1SCc1ccccc1,0%,6%,?,-2%,5%,-1%,nt,
Oc1c(C(c2ccccc2)N2CCCCC2)sc2ncnn12 (stereo not drawn),-15%,?,-9%,-10%,1%,-3%,1,
CCOc1ccc(C(=O)Cn2cnnc2C#N)cc1,-3%,?,?,-3%,5%,5%,6,
O=C1NC(=Nc2ccccc2)S/C1=C\C=C\c1ccco1,?,4.5µM*,11µM*,-10%,0%,-16%,?,
O=C(Oc1ccccc1)c1cccc(C(=O)Oc2ccccc2)c1,nt,nt,nt,nt,nt,0%[157 µM],nt,
CCN(CC)C(=O)CSc1nc(O)cc(=O)n1-c1ccccc1OC,-2%,8.9µM*,0%,38%,3%,-9%,37,
COCCN1C(=O)C(CC(=O)Nc2ccccc2)SC1=Nc1ccc(OC)cc1 (stereo not drawn),-4%,1%,2%,11%,3%,-2%,nt,
Cc1ccc(NC(=S)NNc2ccc([N+](=O)[O-])cc2S(=O)(=O)Nc2ccccc2C(=O)O)cc1C,0%,13µM*,-19%,nt,-13%,?,32,
CCc1ccc(S(=O)(=O)NCc2ccc3c(c2)CCN3C(=O)c2ccc(C)cc2)cc1,nt,nt,-12%,nt,nt,-6%,nt,
CC(C)OCCCNC(=O)c1c(N)n(/N=C/c2ccccn2)c2nc3ccccc3nc12,0%,8.9µM*,0%,?,-3%,-1%,8,
COC(=O)/C=C/c1ccc2c(c1)OCO2,0%,nt,-1%,-9%,-1%,-3%,nt,
O=C1C=CC(=O)C(C2=C3C(=O)N(CCc4ccccc4)CC(=O)N3CCC2)=C1,18µM*,14µM*,0.28µM*,-11%,?,2.5µM*,3,
Cc1ccc(C(=O)CC(C(=O)O)c2cn(CCC#N)c3ccccc23)cc1 (stereo not drawn),13%,?,53%,0%,-6%,1%,nt,
Cc1cccc(NC(=O)c2cc(NC(=O)c3ccccc3)ccc2N2CCCCC2)c1,1%,?,2%,-1%,3%,-4%,2,PR8 titer=8.5
Cc1cc(NC(=O)CSc2nnc(-c3cccs3)n2N)no1,-2%,?,-1%,15%,-2%,0%,-7,
O=C(/C=C/c1ccco1)Nc1nc(-c2ccccc2)cs1,-10%,-1%,-27%,-25%,-3%,-1%,nt,
Cc1ccccc1C(=O)Nc1cccc(-c2nc3cccnc3s2)c1,nt,nt,-14%,nt,nt,0%,nt,
SMILES,FBPA Giardia inh,NS1 inh,Sm TGR block,RE007 growth inh,LmPK inh,TbPYK inhibitor,Flu NS1 inh,others
COc1cc(NS(=O)(=O)c2ccc(NC(=O)COc3ccccc3Cl)cc2)nc(OC)n1,14%,14µM*,-7%,-4%,15%,0%,-2,
COc1ccccc1N1CCN(C(=O)c2c(C)oc3ncn(CC(C)C)c(=O)c23)CC1,nt,nt,2%,nt,nt,-1%,nt,
c1ccc(CC2CNc3ccccc3CN2)cc1 (stereo not drawn),1%,0.89µM*,5%,-20%,-2%,-9%,-26,
COC(=O)c1ccc(NC(=O)CC2C(=O)N(c3ccccc3)C(=O)N2Cc2cccs2)cc1 (stereo not drawn),nt,nt,7%,nt,nt,-4%,nt,
COc1ccc(CCN(C)Cc2cccc3ccccc23)cc1OC,?,7%,13%,-8%,4%,2%,nt,
Cc1ccc(Sc2ncccc2C(=O)O)cc1C,0%,?,5%,-7%,2%,-1%,0,
O=C(Cn1ncc2c1-c1ccccc1OC2)N(Cc1ccco1)C1CCCCC1,6%,-48%,?,0%,-1%,-5%,nt,
Cc1c(C(=O)N2CCN(Cc3ccc4c(c3)OCO4)CC2)sc2ncnc(N3CCN(c4ccccc4)CC3)c12,16%,2.5µM*,-9%,-6%,-1%,-4%,?,
Cc1ccc2[nH]c(CSc3nnc(COc4ccccc4C)n3C)cc(=O)c2c1,nt,nt,0%,nt,nt,-4%,nt,
COc1cccc(OC)c1C(=O)Nc1nc(-c2ccccc2)cs1,5%,13µM*,1%,-20%,7%,-6%,-16,
CC(=O)Nc1ccc(/C(C)=N/Nc2nc(Nc3cccc4ccccc34)nc(N3CCOCC3)n2)cc1,-1%,4.5µM*,3%,5%,0%,-4%,?,
Cc1ccc(/C=C2\SC(N3CCN(C(c4ccccc4)c4ccccc4)CC3)=NC2=O)o1,?,11µM*,35µM*,-18%,3%,-1%,?,
CCCCCCCC/C=C\CCCCCCCC(=O)OC[C@@H](O)[C@H]1OC[C@H](O)[C@H]1O,nt,nt,nt,nt,nt,-8%,nt,
COc1ccc(C2(CNC(=O)C(=O)Nc3cccc(C(F)(F)F)c3)CCCC2)cc1OC,nt,nt,9%,nt,nt,1%,nt,

# From PubChem BioAssay
